Measurements published in PubChem BioAssay (NCI).
About 79,000 compounds went through this panel and 15% of them were active in at least one assay; those are over-represented in the sample as a whole. The source made the active and inactive calls. No stated cut-off is given here; in the data, active means growth inhibition above about 70%; inactive means the rest.

Key:
[1] = NCI Yeast Anticancer Drug Screen. Data for the rad50 strain (AID 155);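 further: 0% = growth of vehicle-only cultures of the same strain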; conditions: S. cerevisiae rad50 strain growth inhibition, stronger effect = higher value
Outline: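 Yeast carrying a defined DNA repair defect were exposed to test compounds, and growth was compared with vehicle-treated controls to give percent inhibition.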

[2] = NCI Yeast Anticancer Drug Screen. Data for the mec2-1 strain (AID 157); conditions: S. cerevisiae mec2-1 strain, stronger effect = higher value
Outline: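 Cells of the genetically defined mec2-1 yeast strain are incubated with test compound. Inhibition of growth is calculated against vehicle-treated controls.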

[3] = NCI Yeast Anticancer Drug Screen. Data for the sgs1 mgt1 strain (AID 161);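 further: 0% = growth of cultures given vehicle only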; conditions: S. cerevisiae sgs1 mgt1 strain, stronger effect = higher value
Outline: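 Mutant yeast exposed to compound; growth scored against vehicle-only wells.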

[4] = NCI Yeast Anticancer Drug Screen. Data for the cln2 rad14 strain (AID 165);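 further: 0% = growth equal to vehicle treated cultures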; conditions: S. cerevisiae cln2 rad14 strain, stronger effect = higher value
Outline: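 The screen exposed genetically defined yeast (cln2 rad14) to test compounds and scored growth inhibition relative to vehicle-treated controls.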

[5] = NCI Yeast Anticancer Drug Screen. Data for the bub3 strain (AID 167); conditions: S. cerevisiae bub3 mutant strain, stronger effect = higher value
Outline: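 Compounds were applied to a genetically altered yeast strain carrying a cell-cycle control defect. Growth inhibition was scored against vehicle-treated controls.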

[6] = NCI Yeast Anticancer Drug Screen. Data for the mlh1 rad18 strain (AID 175); conditions: S. cerevisiae mlh1 rad18 strain growth inhibition, stronger effect = higher value
Outline: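 Compound-treated yeast growth, normalised to vehicle controls. Strain bears defined DNA repair mutations.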

[7] = at 5.0 µM (retest, dose inferred, filed as 0.5)
[8] = at 50.0 µM (retest, dose inferred, filed as 5.0)

In the case of `CC(=O)CC(=O)OCc1ccccc1`, the growth inhibition [1, 7] is reported as 12% (inactive), the growth inhibition [1, 8] is reported as 97% (active) and the growth inhibition ([1]; at 50.0 µM) is reported as 94.5% (active). For the same molecule, the growth inhibition [2, 7] was 4% (inactive), the growth inhibition [2, 8] was 98% (active) and the growth inhibition ([2]; at 50.0 µM) was 97.2% (active). For the same molecule, the growth inhibition [3, 7] was 1% (inactive), the growth inhibition [3, 8] was 96% (active) and the growth inhibition ([3]; at 50.0 µM) was 98% (active). The growth inhibition [4, 7] was 4% (inactive), the growth inhibition [4, 8] was 89% (active) and the growth inhibition ([4]; at 50.0 µM) was 87.2% (active). The growth inhibition [5, 7] was 8% (inactive), the growth inhibition [5, 8] was 98% (active) and the growth inhibition ([5]; at 50.0 µM) was 96% (active). For the same molecule, the growth inhibition [6, 7] was 14% (inactive), the growth inhibition [6, 8] was 98% (active) and the growth inhibition ([6]; at 50.0 µM) was 97.7% (active).
With `ClC1=C(Cl)C(Cl)=C(Cl)C1` the growth inhibition [1, 7] was 6% (inactive), the growth inhibition [1, 8] was 93% (active) and the growth inhibition ([1]; at 50.0 µM) was 88.2% (active). The growth inhibition [2, 7] was 7% (inactive), the growth inhibition [2, 8] was 97% (active) and the growth inhibition ([2]; at 50.0 µM) was 51.4% (inactive). The growth inhibition [3, 7] was 10% (inactive), the growth inhibition [3, 8] was 93% (active) and the growth inhibition ([3]; at 50.0 µM) was 48.5% (inactive). The growth inhibition [4, 7] was 5% (inactive), the growth inhibition [4, 8] was 85% (active) and the growth inhibition ([4]; at 50.0 µM) was 3.55% (inactive). For the same molecule, the growth inhibition [5, 7] was 4% (inactive), the growth inhibition [5, 8] was 96% (active) and the growth inhibition ([5]; at 50.0 µM) was 79.9% (active). The growth inhibition [6, 7] was 0% (inactive), the growth inhibition [6, 8] was 96% (active) and the growth inhibition ([6]; at 50.0 µM) was 91.5% (active).
For `NC(CSSCC(N)C(=O)Nc1ccc2ccccc2c1)C(=O)Nc1ccc2ccccc2c1` (configuration not stated), the growth inhibition [1, 7] was 42% (inactive), the growth inhibition [1, 8] was 98% (active) and the growth inhibition ([1]; at 50.0 µM) was 88.6% (active). The growth inhibition [2, 7] was 42% (inactive), the growth inhibition [2, 8] was 100% (active) and the growth inhibition ([2]; at 50.0 µM) was 91.7% (active). The growth inhibition [3, 7] was 54% (inactive), the growth inhibition [3, 8] was 100% (active) and the growth inhibition ([3]; at 50.0 µM) was 91.7% (active). For the same molecule, the growth inhibition [4, 7] was 21% (inactive), the growth inhibition [4, 8] was 99% (active) and the growth inhibition ([4]; at 50.0 µM) was 90.3% (active). For the same molecule, the growth inhibition [5, 7] was 37% (inactive), the growth inhibition [5, 8] was 99% (active) and the growth inhibition ([5]; at 50.0 µM) was 89.5% (active). The growth inhibition [6, 7] was 68% (inactive), the growth inhibition [6, 8] was 99% (active) and the growth inhibition ([6]; at 50.0 µM) was 88% (active).
For `O=c1[nH]c2c([N+](=O)[O-])cc(Cl)cc2nc1/C=C(\O)c1ccco1`, the growth inhibition [1, 7] was 17% (inactive), the growth inhibition [1, 8] was 74% (active) and the growth inhibition ([1]; at 50.0 µM) was 72.7% (active). For the same molecule, the growth inhibition [2, 7] was -5% (inactive), the growth inhibition [2, 8] was 44% (inactive) and the growth inhibition ([2]; at 50.0 µM) was 56.1% (inactive). For the same molecule, the growth inhibition [3, 7] was 1% (inactive), the growth inhibition [3, 8] was 54% (inactive) and the growth inhibition ([3]; at 50.0 µM) was 84.2% (active). For the same molecule, the growth inhibition [4, 7] was -1% (inactive), the growth inhibition [4, 8] was 62% (inactive) and the growth inhibition ([4]; at 50.0 µM) was 59% (inactive). The growth inhibition [5, 7] was 4% (inactive), the growth inhibition [5, 8] was 66% (inactive) and the growth inhibition ([5]; at 50.0 µM) was 32.6% (inactive). The growth inhibition [6, 7] was -4% (inactive), the growth inhibition [6, 8] was 70% (active) and the growth inhibition ([6]; at 50.0 µM) was 80% (active).
For `Cc1cc([N+](=O)[O-])cc(C)c1OC(=O)Nc1c(Cl)cccc1Cl`, the growth inhibition [1, 7] was 37% (inactive), the growth inhibition [1, 8] was 37% (inactive) and the growth inhibition ([1]; at 50.0 µM) was 31.6% (inactive). The growth inhibition [2, 7] was 30% (inactive), the growth inhibition [2, 8] was 45% (inactive) and the growth inhibition ([2]; at 50.0 µM) was 22.1% (inactive). The growth inhibition [3, 7] was 46% (inactive), the growth inhibition [3, 8] was 71% (active) and the growth inhibition ([3]; at 50.0 µM) was 55.4% (inactive). For the same molecule, the growth inhibition [4, 7] was 32% (inactive), the growth inhibition [4, 8] was 36% (inactive) and the growth inhibition ([4]; at 50.0 µM) was 22.1% (inactive). For the same molecule, the growth inhibition [5, 7] was 24% (inactive), the growth inhibition [5, 8] was 68% (inactive) and the growth inhibition ([5]; at 50.0 µM) was 23.1% (inactive). For the same molecule, the growth inhibition [6, 7] was 48% (inactive), the growth inhibition [6, 8] was 56% (inactive) and the growth inhibition ([6]; at 50.0 µM) was 24.1% (inactive).
With `O=c1[nH]c(=O)c2n[nH]nc2[nH]1` the growth inhibition [1, 7] was 6% (inactive), the growth inhibition [1, 8] was 3% (inactive) and the growth inhibition ([1]; at 50.0 µM) was 0.45% (inactive). The growth inhibition [2, 7] was -1% (inactive), the growth inhibition [2, 8] was 5% (inactive) and the growth inhibition ([2]; at 50.0 µM) was -4.95% (inactive). For the same molecule, the growth inhibition [3, 7] was 1% (inactive), the growth inhibition [3, 8] was 9% (inactive) and the growth inhibition ([3]; at 50.0 µM) was 33.4% (inactive). For the same molecule, the growth inhibition [4, 7] was 9% (inactive), the growth inhibition [4, 8] was 8% (inactive) and the growth inhibition ([4]; at 50.0 µM) was -42.5% (inactive). For the same molecule, the growth inhibition [5, 7] was 3% (inactive), the growth inhibition [5, 8] was 3% (inactive) and the growth inhibition ([5]; at 50.0 µM) was 7.7% (inactive). For the same molecule, the growth inhibition [6, 7] was 3% (inactive), the growth inhibition [6, 8] was 6% (inactive) and the growth inhibition ([6]; at 50.0 µM) was 24.1% (inactive).
In the case of `CC(C)(C)OC(=O)N(CCCCNC(=O)OCc1ccccc1)CCCNC(=O)OCc1ccccc1`, the growth inhibition [1, 7] is reported as 9% (inactive), the growth inhibition [1, 8] is reported as 9% (inactive) and the growth inhibition ([1]; at 50.0 µM) is reported as 23.1% (inactive). For the same molecule, the growth inhibition [2, 7] was 7% (inactive), the growth inhibition [2, 8] was -4% (inactive) and the growth inhibition ([2]; at 50.0 µM) was 14.8% (inactive). For the same molecule, the growth inhibition [3, 7] was -19% (inactive), the growth inhibition [3, 8] was -3% (inactive) and the growth inhibition ([3]; at 50.0 µM) was -1.15% (inactive). For the same molecule, the growth inhibition [4, 7] was 0% (inactive), the growth inhibition [4, 8] was 18% (inactive) and the growth inhibition ([4]; at 50.0 µM) was -0.85% (inactive). For the same molecule, the growth inhibition [5, 7] was 2% (inactive), the growth inhibition [5, 8] was -1% (inactive) and the growth inhibition ([5]; at 50.0 µM) was -13.4% (inactive). The growth inhibition [6, 7] was 9% (inactive), the growth inhibition [6, 8] was 9% (inactive) and the growth inhibition ([6]; at 50.0 µM) was -57.7% (inactive).
With `Cc1cc(C)c(C(=O)C(Br)C(Br)c2ccccc2)c(C)c1` (configuration not stated) the growth inhibition [1, 7] was 54% (inactive), the growth inhibition [1, 8] was 94% (active) and the growth inhibition ([1]; at 50.0 µM) was 95.6% (active). The growth inhibition [2, 7] was 43% (inactive), the growth inhibition [2, 8] was 97% (active) and the growth inhibition ([2]; at 50.0 µM) was 95.5% (active). The growth inhibition [3, 7] was 63% (inactive), the growth inhibition [3, 8] was 95% (active) and the growth inhibition ([3]; at 50.0 µM) was 95.8% (active). For the same molecule, the growth inhibition [4, 7] was 15% (inactive), the growth inhibition [4, 8] was 91% (active) and the growth inhibition ([4]; at 50.0 µM) was 83.4% (active). The growth inhibition [5, 7] was 47% (inactive), the growth inhibition [5, 8] was 93% (active) and the growth inhibition ([5]; at 50.0 µM) was 94.5% (active). The growth inhibition [6, 7] was 46% (inactive), the growth inhibition [6, 8] was 94% (active) and the growth inhibition ([6]; at 50.0 µM) was 95.6% (active).
With `COC(=O)c1ccc2c(c1)C(O)NC(=O)O2` (configuration not stated) the growth inhibition [1, 7] was 16% (inactive), the growth inhibition [1, 8] was 97% (active) and the growth inhibition ([1]; at 50.0 µM) was 98.5% (active). The growth inhibition [2, 7] was 15% (inactive), the growth inhibition [2, 8] was 97% (active) and the growth inhibition ([2]; at 50.0 µM) was 98% (active). The growth inhibition [3, 7] was 15% (inactive), the growth inhibition [3, 8] was 98% (active) and the growth inhibition ([3]; at 50.0 µM) was 98.9% (active). For the same molecule, the growth inhibition [4, 7] was 18% (inactive), the growth inhibition [4, 8] was 98% (active) and the growth inhibition ([4]; at 50.0 µM) was 98.5% (active). For the same molecule, the growth inhibition [5, 7] was 3% (inactive), the growth inhibition [5, 8] was 95% (active) and the growth inhibition ([5]; at 50.0 µM) was 98.6% (active). The growth inhibition [6, 7] was 21% (inactive), the growth inhibition [6, 8] was 97% (active) and the growth inhibition ([6]; at 50.0 µM) was 98.5% (active).
